We go through 13 compounds from PubChem BioAssay.

Each structure is given as a SMILES string. The source made the active and inactive calls. Unless noted, how the calls were made is not given here.

Experiment [1] has as its system XIP peptide (Xip251-270) binding. The experiment is described as follows: small-molecule binders of XIP peptide, primary screen, biochemical, small-molecule microarray, fluorescence 635/667 nm, 0.1 µg/mL protein (AID 1182). Conditions: fluorescent protein binding, 635 nm, higher = more signal, called active from +8 up or from −8 down.
Experiment [2] relates to XIP peptide (Xip251-270). The experiment in a line: small-molecule binders of XIP peptide, primary screen, biochemical, small-molecule microarray, fluorescence 635/667 nm, 0.5 µg/mL protein (AID 1183). Conditions: small-molecule microarray binding, fluorescence 635 nm; higher = more signal.
The nature of experiment [3]: Plasmodium falciparum growth inhibition, primary screen, strain 3D7, DAPI fluorescence, 100 nL (AID 1184).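 Further: parasites grown inside human red blood cells in medium with human serum.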 Conditions: P. falciparum 3D7 growth, 3 d, higher = more signal.
The target in experiment [4] is Homeobox protein Hox-A13 (Mus musculus) (UniProt Q62424). The experiment is described as follows: inhibitors of HoxA13-DNA binding, primary screen, biochemical, fluorescence polarization, labeled oligonucleotide (AID 1185). Conditions: 15 min, higher = more signal, called active from +8 up or from −8 down.
Sequence of Homeobox protein Hox-A13 (Mus musculus) (Q62424 whole entry, looked up): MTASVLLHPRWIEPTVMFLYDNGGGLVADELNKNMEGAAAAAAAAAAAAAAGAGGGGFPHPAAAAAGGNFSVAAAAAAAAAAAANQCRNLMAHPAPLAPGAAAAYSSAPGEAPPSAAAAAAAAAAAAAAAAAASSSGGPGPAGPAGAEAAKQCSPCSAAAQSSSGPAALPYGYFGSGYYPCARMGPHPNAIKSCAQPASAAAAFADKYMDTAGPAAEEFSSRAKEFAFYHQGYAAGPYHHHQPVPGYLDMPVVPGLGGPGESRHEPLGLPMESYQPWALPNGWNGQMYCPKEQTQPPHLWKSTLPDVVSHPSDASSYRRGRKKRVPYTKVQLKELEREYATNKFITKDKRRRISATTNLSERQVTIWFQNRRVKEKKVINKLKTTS
A short description of experiment [5]: inhibitors of hydroxyurea-induced Chk1 phosphorylation, primary screen, imaging, HeLa, phospho-Chk1 antibody, percent positive cells (AID 1186). Conditions: hydroxyurea-induced phospho-Chk1 immunofluorescence imaging, higher = more signal.
The nature of experiment [6]: inhibitors of hydroxyurea-induced Chk1 phosphorylation, primary screen, imaging, HeLa, phospho-Chk1 nuclear intensity (AID 1187). The settings on record: hydroxyurea-induced phospho-Chk1 immunofluorescence imaging, higher = more signal.

For `N#Cc1ccc(C(O)C2C=CC3C(=O)NC(=O)C3N2Nc2ccc(Cl)cc2Cl)cc1` (stereo not drawn), the composite z-score in experiment [1] was 1.42 (inactive); in experiment [2], 0.0653. The z-score is 0.684 in experiment [3], -5.63 (inactive) in experiment [4], 0.731 (inactive) in experiment [5] and 0.688 (inactive) in experiment [6].
`CCCCCC1=C2CNC(Cc3ccccc3)(C(=O)OC)C=C2C(C)C1=O` (stereo not drawn): the values for the composite z-score in experiment [1] and in experiment [2] were -0.186 (inactive) and 0.247, respectively. The z-score is -0.662 in experiment [3], -8.44 (active) in experiment [4], 1.14 (inactive) in experiment [5] and 0.846 (inactive) in experiment [6].
On to `COC(=O)c1cccc([C@H]2OC(=CC(=O)OC(C)C)C[C@@H](c3cccc(C(=O)OC)c3)O2)c1`, for which the composite z-score in experiment [1] is 0.308 (inactive); in experiment [2], 0.713. In addition, the z-score in experiment [3] was -0.832; in experiment [4], -4.13 (inactive); in experiment [5] it was -0.504 (inactive); in experiment [6], -1.39 (inactive).
With `O=C1NC(=O)C2C1C=CC(C(O)c1ccc([N+](=O)[O-])cc1)N2Nc1ccccn1` (stereo not drawn), the composite z-score in experiment [1] was -0.254 (inactive); in experiment [2], 0.726. Moreover, the z-score in experiment [3] is 1.21; in experiment [4], -2.37 (inactive); in experiment [5], -0.284 (inactive); in experiment [6], -0.347 (inactive).
Take `COCCOC(=O)N1C(=O)[C@@]2(c3cc(C#CCC(C(=O)OC)C(=O)OC)ccc31)[C@H](C(N)=O)[C@H]1C(=O)O[C@H](c3ccccc3)[C@H](c3ccccc3)N1[C@@H]2c1ccc(O)cc1`: the values for the composite z-score in experiment [1] and in experiment [2] were 0.896 (inactive) and 0.77, respectively. Further, the z-score in experiment [3] is -2.1; in experiment [4] it was 0.218 (inactive); in experiment [5], -0.0553 (inactive); in experiment [6], 0.0543 (inactive).
For the compound `COc1ccc([Si](C)(C)[C@@H]2[C@@H](CC(=O)N3CCC[C@H]3CO)O[C@]3(C(=O)N(Cc4cccc(N5CCCCC5=O)c4)c4ccccc43)[C@H]2C)cc1`, the results for the composite z-score in experiment [1] and in experiment [2] were 2.84 (inactive) and 0.799, respectively. For the same compound, the z-score in experiment [3] is -1.26; in experiment [4], -2.93 (inactive); in experiment [5], -0.515 (inactive); in experiment [6] it was 0.336 (inactive).
As for `COCCn1c(C(=O)N(C)C)cc2c1C[C@H]1CN(C(=O)c3ccccc3)[C@@](Cc3ccc(OC)cc3)(C(=O)OC)[C@@H]21`, the composite z-score was 0.116 (inactive) in experiment [1] and 0.435 in experiment [2]. Moreover, the z-score in experiment [3] was -1.45; in experiment [4], -3.91 (inactive); in experiment [5] it was 0.688 (inactive); in experiment [6] it was 0.542 (inactive).
For the compound `C=CCC(OC(C)=O)[C@@H]1[C@@H](N(Cc2cc3ccccc3o2)C(=O)c2cccc3ccccc23)c2cc(OCCCO)ccc2N1C(=O)c1ccc2ccccc2n1` (stereo partly drawn), the composite z-score was -0.667 (inactive) in experiment [1] and 0.202 in experiment [2]. Also, the z-score is -1.99 in experiment [3], -1.2 (inactive) in experiment [4], -0.0897 (inactive) in experiment [5] and 0.0983 (inactive) in experiment [6].
On to `COCCOC(=O)N1C(=O)[C@@]2(c3cc(C#CCNC(N)=O)ccc31)[C@H](C(=O)Nc1nc3ccccc3s1)[C@H]1C(=O)O[C@H](c3ccccc3)[C@H](c3ccccc3)N1[C@@H]2c1ccccc1OCCO`, for which the composite z-score in experiment [1] was 0.278 (inactive); in experiment [2] it was 0.634. Further, the z-score in experiment [3] is -1.78; in experiment [4], 2.01 (inactive); in experiment [5], -0.339 (inactive); in experiment [6] it was -0.644 (inactive).
As to `COC(=O)[C@@]1(Cc2ccccc2)[C@H]2c3cc(C(=O)N(C)C)n(Cc4ccc(C(F)(F)F)nc4)c3C[C@H]2CN1C(=O)c1ccccc1`, the composite z-score in experiment [1] was 0.119 (inactive); in experiment [2] it was 0.337. In addition, the z-score in experiment [3] was -1.24; in experiment [4], -3.46 (inactive); in experiment [5], 0.296 (inactive); in experiment [6], 0.0603 (inactive).
For the compound `CN(C)C(=O)[C@@]1(Cc2ccccc2CN=[N+]=[N-])COC(c2ccc(OCCCO)cc2)=N1`, the composite z-score in experiment [1] was 0.182 (inactive); in experiment [2], 0.62. The z-score in experiment [3] was -2.08; in experiment [4] it was -5.02 (inactive); in experiment [5] it was -0.439 (inactive); in experiment [6] it was -0.521 (inactive).
`CC1CC/C=C\[C@H]2OC34C=CCN(c5ccc(Cl)cc5)C(=O)[C@H]3N(CCCCCCO)C(=O)[C@]4(C)C2C(=O)O1` (stereo partly drawn): the results for the composite z-score in experiment [1] and in experiment [2] were 0.675 (inactive) and 0.265, respectively. Moreover, the z-score in experiment [3] is 0.955; in experiment [4], -5.35 (inactive); in experiment [5] it was -0.517 (inactive); in experiment [6] it was -0.187 (inactive).
Take `COC(=O)[C@]1(Cc2ccccc2)N=C(c2ccc(OCCCO)cc2)O[C@@H]1c1ccccc1CN=[N+]=[N-]`: the composite z-score is 0.506 (inactive) in experiment [1] and 0.753 in experiment [2]. For the same compound, the z-score was -2.47 in experiment [3], -1.89 (inactive) in experiment [4], -0.623 (inactive) in experiment [5] and -0.631 (inactive) in experiment [6].
